Compounds with a hit are over-represented: about 1.2% of the library has one in this group of screens.
RGS4-Gao reg: modulators of RGS4 binding to Galphao, primary screen, biochemical, multiplexed bead flow cytometry. AID 1415, 2008. binding response (% of control), % at 10 µM. actives lie on both sides. Guanine nucleotide-binding protein G(o) subunit alpha (Homo sapiens), P09471. 220,000 tested, 0.33% active; in the data active = binding response below about 49% or above about 150%; inactive = in between;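 also: fluorescent Galphao activated with aluminum fluoride binding bead-coupled RGS4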
Target sequence (P09471 whole entry, looked up): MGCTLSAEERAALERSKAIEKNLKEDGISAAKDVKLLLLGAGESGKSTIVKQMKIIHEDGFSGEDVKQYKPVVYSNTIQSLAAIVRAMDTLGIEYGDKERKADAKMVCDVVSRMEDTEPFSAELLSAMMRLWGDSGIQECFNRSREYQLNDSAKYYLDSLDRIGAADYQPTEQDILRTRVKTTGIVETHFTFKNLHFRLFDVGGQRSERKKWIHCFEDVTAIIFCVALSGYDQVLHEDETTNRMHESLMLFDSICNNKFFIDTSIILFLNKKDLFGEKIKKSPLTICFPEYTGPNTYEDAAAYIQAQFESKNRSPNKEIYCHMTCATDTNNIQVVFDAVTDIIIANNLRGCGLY
RGS16-Gao: modulators of RGS16 binding to Galphao, primary screen, biochemical, human proteins, multiplexed bead flow cytometry; bead-based flow cytometry RGS16-Galphao binding, fluorescence; actives lie on both sides; binding response (% of control), % at 10 µM; 220,000 tested, 0.38% active;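 also: Galphao activated by GDP with aluminum fluoride before binding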
RGS7-Gao reg: RGS7-Galphao binding modulators, primary screen, biochemical, multiplexed bead flow cytometry. Guanine nucleotide-binding protein G(o) subunit alpha (Homo sapiens), P09471. actives lie on both sides. binding response (% of control), % at 10 µM. 220,000 tested, 0.35% active. AID 1439, 2008; in the data active = binding response below about 49% or above about 150%; inconclusive = no clear call, values can overlap the other calls; inactive = in between;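 also: fluorescent Galphao held in activated GDP-AlF4 state binding bead-coupled RGS7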
RGS8-Gao reg: RGS8-Galphao binding modulators, primary screen, biochemical, multiplexed bead flow cytometry. actives lie on both sides. response (percent of control binding), % at 10 µM. 220,000 tested, 0.34% active. AID 1423, 2008; in the data active = response below about 60% or above about 140%; inactive = in between;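 also: Galphao activated as the GDP aluminium fluoride complex binding bead-coupled RGS8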
Avidin bead fluor: green autofluorescence of compounds with avidin beads – biophysical, 488/530 nm, flow cytometry, artefact control, profiling panel. compound fluorescence 488/530 nm; stronger effect = higher value. fluorescence (KMESF) at 10 µM. 220,000 tested, 0.38% active; in the data active = fluorescence above about 47
GSH fluor: compound fluorescence on glutathione beads, profiling panel, artefact control, biophysical, 488/530 nm, flow cytometry; GSH beads flow cytometry, compound fluorescence 488/530 nm; stronger effect = higher value; fluorescence (KMESF) at 10 µM; 190,000 tested, 0.25% active; AID 1776, 2009; in the data active = fluorescence above about 89;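 also: glutathione beads carrying GST-tagged Bcl family fusion proteins plus one bare bead set; values are compound well signal with DMSO vehicle wells as background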
RGS-Gao: modulators of RGS–Galpha-o binding, primary screen, biochemical, multiplexed beads, flow cytometry, RGS4/7/8/16/19. shares compounds with RGS16-Gao. multiplexed bead flow cytometry. RGS4–Galpha-o binding response, % at 10 µM. 1,600 tested, 99% active. AID 1504, 2009;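 also: fluorescently labeled Galpha-o bound to GDP with aluminium fluoride binding biotinylated RGS beads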
Avidin counter: disruption of biotin probe capture by avidin, counter-screen for RGS protein interaction modulators, biochemical, flow cytometry, bead-based | shares compounds with RGS16-Gao | streptavidin beads, fluorescein-biotin binding | inhibition, % at 10 µM | 1,700 tested, under 10 active;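 active = inhibition above 50%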;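 also: median green fluorescence of gated singlet beads compared with DMSO control wells; 0% = DMSO wells and 100% = complete loss of bead fluorescence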
RGS8-Gao single: RGS8-Galphao binding modulators, confirmation, biochemical, multiplexed bead flow cytometry, single concentration; 1,700 tested, 3% active; binding response (% of control), % at 10 µM; shares compounds with RGS16-Gao; bead-based flow cytometry RGS8-Galphao binding, fluorescence; actives lie on both sides; AID 1836, 2009; in the data active = binding response below about 72% or above about 130%; inactive = in between;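 also: Galphao activated as GDP AlF4 complex before binding bead RGS8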
RGS7-Gao single: RGS7-Galphao binding modulators, confirmation, biochemical, multiplexed bead flow cytometry, single concentration | shares compounds with RGS16-Gao | bead-based flow cytometry RGS7-Galphao binding; actives lie on both sides | response (percent of control binding), % at 10 µM | 1,700 tested, 7.8% active | AID 1837, 2009; in the data active = response below about 75% or above about 130%; inactive = in between;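 also: fluorescent Galphao activated with GDP and aluminum fluoride binding bead-coupled RGS7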
RGS16-Gao conf: modulators of RGS16-Galphao protein binding, confirmation, biochemical, single concentration, multiplexed bead flow cytometry | shares compounds with RGS16-Gao | bead-based flow cytometry; actives lie on both sides | response (% of control binding), % at 10 µM | 1,700 tested, 4% active; in the data active = response below about 74% or above about 130%; inactive = in between;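 also: Galphao activated as the GDP aluminium fluoride complex binding bead-coupled RGS16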
RGS4-Gao single: modulators of RGS4-Galphao protein binding, confirmation, biochemical, single concentration, multiplexed bead flow cytometry; shares compounds with RGS16-Gao; actives lie on both sides; 1,700 tested, 4% active; binding response (% of control), % at 10 µM; in the data active = binding response below about 74% or above about 130%; inactive = in between
RGS19-Gao single: regulators of RGS19-Galphao binding, confirmation, biochemical, single point, multiplexed bead flow cytometry; shares compounds with RGS16-Gao; bead-based flow cytometry RGS19-Galphao binding; actives lie on both sides; response (percent of control binding), % at 10 µM; 1,700 tested, 5% active; AID 1841, 2009; in the data active = response below about 50% or above about 160%; inactive = in between;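 also: 100% = no compound control and 0% = blank background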
Active calls of the source: *; ? = inconclusive; nt = not tested or not shown; [ ] = another dose, or the depositor's remark. Unless noted, no rule for the calls is given here.

SMILES	RGS4-Gao reg	RGS16-Gao	RGS7-Gao reg	RGS8-Gao reg	Avidin bead fluor	GSH fluor	RGS-Gao	Avidin counter	RGS8-Gao single	RGS7-Gao single	RGS16-Gao conf	RGS4-Gao single	RGS19-Gao single
CNC(=O)COc1ccc(C=O)cc1OC	91	11*	86	72	7	4	91*	-1	101	98	100	100	97
COc1cccc(CNC(=O)C2CCN(S(=O)(=O)c3ccc4c(c3)CCC(=O)N4)CC2)c1	110	244	111	141*[activator]	4	21	110*	0	107	102	108	104	116
O=C(NCCN=C1NS(=O)(=O)c2ccccc21)c1ccc2nccnc2c1	99	100	99	100	3	18	nt	nt	nt	nt	nt	nt	nt
CCC(CO)NCCNC(CC)CO (configuration not stated)	27*	-120	61	86	10	11	nt	1	99	89	98	95	79
CC(=O)Nc1nc2c(C)c(Cl)ccc2s1	96	99	?	82	7	nt	nt	2	104	102	110	101	99
COc1ccccc1NC(=O)Cn1nnc(-c2ccccc2NC(=O)c2ccco2)n1	nt	nt	nt	nt	nt	10	nt	-1	103	103	103	105	101
Cc1nn(CCCC(=O)N2CCN(c3ccc(F)cc3)CC2)c(C)c1[N+](=O)[O-]	25*	15*	19*	18*	3	15	nt	0	103	95	100	99	81
CO/N=C/CC(=O)c1cnc(-c2ccc(Cl)cc2)s1	100	96	93	98	11	10	nt	nt	nt	nt	nt	nt	nt
Cc1ccc(S(=O)(=O)N(C)C)cc1NC(=O)CCNC(=O)c1ccccc1Cl	103	104	99	103	22	11	nt	nt	nt	nt	nt	nt	nt
CCN1CCN(Cc2c(O)ccc3c2O/C(=C\C=C\c2ccccc2)C3=O)CC1	106	187*[activator]	103	117	17	11	106*	-1	100	101	99	101	100
O=C(CNC(=O)C1COc2ccccc2O1)N/N=C/c1ccc(O)cc1O (configuration not stated)	62	-1.7*	61	56*	4	4	62*	0	103	103	103	103	88

High-throughput results (PubChem BioAssay)
